This passage reports growth results from PubChem BioAssay (NCI).

This is part of a sample that, as a whole, favours compounds with a hit. Of some 83,000 tested, about 20% had one in any assay.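 A percent growth of 40 corresponds to 60% growth inhibition; 0 means no net growth; -100 means all cells died. Active threshold: below 10.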 A number with no mark means an inactive call. Active and inactive are the calls of the source.

Some test systems named below: NCI-H23 lung; NCI-H226 lung; NCI-H322M lung; HOP-62 NSCLC; NCI-H460 lung; HOP-92 NSCLC; NCI-H522 lung; A549/ATCC NSCLC; 786-0 renal; COLO 205 colon; DU-145 prostate; K-562 leukemia; MALME-3M melanoma; MDA-MB-231 breast; RXF 393 renal; SF-268 CNS; SF-539 CNS; UACC-257 melanoma; M14 melanoma; SF-295 CNS.
Common to all, as to experiment: NCI-60 one-dose screen, 48 h (100 = growth as untreated, 0 = no growth, -100 = all killed)
Holding throughout (conditions): 10 µM unless noted

Turning to `COc1ccc2c(c1)C/C(=C\c1cc(-c3ccc4c(c3)OCO4)n[nH]1)C2=O`, the growth in the assay on NCI-H23 lung is 111%; in the assay with NCI-H226 lung it was 86.5%; in the assay on NCI-H322M lung, 113%; with HOP-62 NSCLC it was 102%; in the assay with NCI-H460 lung it was 92.6%; in the assay with HOP-92 NSCLC it was 87.2%. Besides, the growth in the assay with NCI-H522 lung is 105%; with A549/ATCC NSCLC it was 95.7%; in the assay with 786-0 renal, 106%; in the assay with COLO 205 colon, 105%; in the assay with DU-145 prostate, 112%; with K-562 leukemia, 60.1%. In addition, the growth in the assay with MALME-3M melanoma is 112%; in the assay on MDA-MB-231 breast, 79.7%; in the assay with RXF 393 renal, 95.6%; in the assay with SF-268 CNS, 106%; in the assay on SF-539 CNS it was 92.4%; in the assay with UACC-257 melanoma it was 103%. Also, the growth in the assay on M14 melanoma was 97.2%.

On to `CN(C)c1ccc(N)c2ccccc12`, for which the growth is -79.6% (active) with NCI-H23 lung; 47% with NCI-H226 lung; 58.7% in the assay on NCI-H322M lung; 74.1% with HOP-62 NSCLC; 52.5% in the assay with NCI-H460 lung; 105% with HOP-92 NSCLC. Further, the growth in the assay with NCI-H522 lung is 80.1%; in the assay with A549/ATCC NSCLC it was 49.5%; in the assay with 786-0 renal it was 87.1%; with COLO 205 colon it was 19.6%; in the assay on DU-145 prostate, -96.4% (active); with K-562 leukemia, 48.4%. For the same compound, the growth in the assay with MALME-3M melanoma is -85.5% (active); in the assay with RXF 393 renal, 111%; in the assay with SF-268 CNS it was 77%; in the assay with SF-295 CNS, 43.4%; with SF-539 CNS, 38.4%; in the assay on UACC-257 melanoma, -2.3% (active). Besides, the growth with M14 melanoma was -94.9% (active).

`O=C(c1ccccc1)C(CN1CCOCC1)c1ccccc1` (configuration not stated): the growth in the assay with NCI-H23 lung was 65.3%; with NCI-H226 lung, 40.1%; with NCI-H322M lung, 84.7%; in the assay with HOP-62 NSCLC, 81%; in the assay with NCI-H460 lung, 79.4%; with HOP-92 NSCLC it was 40.5%. Besides, the growth is -51.3% (active) in the assay on NCI-H522 lung; 95.3% in the assay with A549/ATCC NSCLC; 31% with 786-0 renal; 25.5% with COLO 205 colon; 28.9% with DU-145 prostate; 7.04% (active) in the assay with K-562 leukemia. The growth with MALME-3M melanoma was -3.82% (active); in the assay on MDA-MB-231 breast it was 33.2%; in the assay with RXF 393 renal, 25.9%; in the assay on SF-268 CNS, 27%; in the assay on SF-539 CNS it was 37.3%; with UACC-257 melanoma it was 51.5%. For the same compound, in the assay with M14 melanoma, the growth was 27.8%.

In the case of `CC(C)(C)c1ccc(OP(=S)(N/N=C/c2ccccc2O)Oc2ccc(C(C)(C)C)cc2)cc1`, the growth is 58.1% in the assay on NCI-H23 lung; 58.6% with NCI-H226 lung; 76.3% in the assay with NCI-H322M lung; 91.7% with HOP-62 NSCLC; 87% in the assay on NCI-H460 lung; 70.6% with HOP-92 NSCLC. In addition, the growth with NCI-H522 lung is 12.1%; in the assay with A549/ATCC NSCLC it was 56.7%; in the assay with 786-0 renal it was 68.6%; in the assay with COLO 205 colon, 79.7%; in the assay with DU-145 prostate it was 92%; with K-562 leukemia, 59%. Besides, the growth in the assay on MALME-3M melanoma was 86.8%; in the assay with MDA-MB-231 breast it was 63.5%; with RXF 393 renal, 87.3%; in the assay on SF-268 CNS it was 69.8%; in the assay on SF-539 CNS, 66.8%; in the assay with UACC-257 melanoma, 59.8%. In addition, in the assay on M14 melanoma, the growth was 77.7%.

In the case of `O=C(CI)Nc1ccc(O)c2ccccc12`, the growth is -7.45% (active) in the assay with NCI-H23 lung; -13.1% (active) in the assay on NCI-H226 lung; 104% with NCI-H322M lung; 46.9% in the assay with HOP-62 NSCLC; 32.5% in the assay with NCI-H460 lung; -24.8% (active) in the assay with HOP-92 NSCLC. The growth with NCI-H522 lung is -79.4% (active); in the assay with A549/ATCC NSCLC it was 64.8%; with 786-0 renal it was -22.5% (active); in the assay with COLO 205 colon it was -85.6% (active); with DU-145 prostate, 41.9%; in the assay with K-562 leukemia, -16.2% (active). The growth is -14% (active) in the assay on MALME-3M melanoma; -11.8% (active) in the assay on MDA-MB-231 breast; -89.7% (active) in the assay with RXF 393 renal; -0.419% (active) with SF-268 CNS; -28.6% (active) with SF-539 CNS; 10.7% in the assay with UACC-257 melanoma. For the same compound, in the assay with M14 melanoma, the growth was -58.9% (active).

For the compound `Nc1c(C(=O)Nc2cccc(Br)c2)sc2nc3c(cc12)C(=O)CCC3`, the growth in the assay on NCI-H23 lung is 34%; with NCI-H226 lung, 75.1%; in the assay on NCI-H322M lung it was 64.7%; with HOP-62 NSCLC, 40.4%; with NCI-H460 lung, 4.31% (active); in the assay on HOP-92 NSCLC, 79.3%. Moreover, the growth in the assay on NCI-H522 lung was -20% (active); in the assay on A549/ATCC NSCLC, 24.4%; in the assay on 786-0 renal it was 51.8%; with COLO 205 colon it was -11.2% (active); in the assay with DU-145 prostate, 1.18% (active); with K-562 leukemia it was 13.7%. Besides, the growth with MALME-3M melanoma is 16.6%; with MDA-MB-231 breast it was 38.5%; in the assay with RXF 393 renal it was -1.14% (active); in the assay with SF-268 CNS, 62.6%; in the assay with SF-539 CNS it was 25.5%; in the assay with UACC-257 melanoma, 68%. The growth in the assay with M14 melanoma is 35.7%.

`COc1cc(-c2cc(-c3nc4cc(Cl)c(Cl)cc4[nH]3)[nH]n2)cc(OC)c1OC`: the growth with NCI-H23 lung is 75.3%; with NCI-H226 lung it was 38%; in the assay on NCI-H322M lung, 92.3%; with HOP-62 NSCLC, 80.6%; in the assay with NCI-H460 lung, 69.7%; in the assay on HOP-92 NSCLC it was 61.2%. Moreover, the growth in the assay on NCI-H522 lung was 45.8%; in the assay on A549/ATCC NSCLC, 69.5%; in the assay on 786-0 renal it was 87.4%; in the assay on COLO 205 colon, 46.8%; in the assay with DU-145 prostate, 92.5%; with K-562 leukemia, 17.5%. For the same compound, the growth in the assay with MALME-3M melanoma is 46.4%; in the assay with MDA-MB-231 breast, 74%; with RXF 393 renal it was 70.6%; in the assay on SF-268 CNS, 96.5%; in the assay on SF-539 CNS, 77.8%; with UACC-257 melanoma, 88%. Moreover, in the assay on M14 melanoma, the growth is 62.3%.

`COC(c1ccccc1)(c1ccccc1)c1ccccc1`: the growth in the assay with NCI-H23 lung was 95.4%; with NCI-H226 lung, 101%; with NCI-H322M lung it was 102%; in the assay on HOP-62 NSCLC, 106%; in the assay on NCI-H460 lung, 101%; with HOP-92 NSCLC it was 147%. Moreover, the growth in the assay on NCI-H522 lung was 116%; with A549/ATCC NSCLC, 104%; in the assay with 786-0 renal, 93%; in the assay with COLO 205 colon, 123%; with DU-145 prostate it was 108%; in the assay with K-562 leukemia it was 109%. Further, the growth was 95.4% in the assay with MALME-3M melanoma; 102% in the assay on MDA-MB-231 breast; 98.5% with SF-268 CNS; 90.7% with SF-295 CNS; 102% with SF-539 CNS; 122% in the assay on UACC-257 melanoma. In addition, in the assay with M14 melanoma, the growth was 136%.
